HT1080NT lethal: kills 2HG-producing HT-1080-NT fibrosarcoma cells; hit rate 1.6% among 360,000; AID 686970; HT-1080-NT fibrosarcoma viability, CellTiter-Glo ATP luminescence, 48 h; Potency, µM (highest dose often 46.1 µM), most hits filed as cytotoxic;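 also: NT is the 2HG producing partner of a matched IDH1 knockdown line; nearly all actives have a fitted effect of over 55% in size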
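Viability by CellTiter-Glo luminescence after 48 h compound exposure at 37C of HT-1080-NT cells (750/well, RPMI, 5% FBS). % activity scaled between DMSO wells and medium-only wells, then curve-fitted and categorized by curve class.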
IL1B secr inh: inflammasome signaling inhibition, IL-1 beta readout; THP-1 LPS/ATP IL-1B secretion, AlphaLISA, 16 h; hits give low values; activity change, % at 57.5 µM; hit rate 4.7% among 360,000; in the data active = activity change below about -50%; inconclusive = mostly about -30% to -49%
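THP-1 cells pretreated 1 hr with compounds (up to 57.5 uM final), then stimulated with LPS (250 ng/mL final) plus ATP (1.25 mM final); secreted IL-1B measured by AlphaLISA after 16 hr, decreased signal indicating inhibition.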
TDP1 cell CPT: growth inhibition of DT40 Tdp1-/-;hTDP1 cells with camptothecin (screen for TDP1 inhibitors) | chicken DT40 Tdp1-/-;hTDP1 cells + 20 nM CPT, ATP luminescence, 48 h | Potency, µM (top dose mostly 46.2 µM), hits mostly inhibitors | hit rate 12% among 420,000; also: nearly all actives have a fitted effect of over 55% in size
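Cell growth measured by CellTiter-Glo luminescence after a minimum 48 h, 37 C compound exposure with 20 nM CPT in Tdp1-knockout DT40 cells stably expressing hTDP1, seeded 400/well; qHTS titration format.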
HT1080 IDH1KD tx: toxicity to HT-1080 IDH1 knockdown cells (counter line) | HT-1080 IDH1 knockdown viability, ATP luminescence, 48 h | Potency, µM (highest dose often 46.1 µM), actives largely listed as cytotoxic | hit rate 2% among 360,000 | AID 686971
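Assay cells: HT-1080 with IDH1 knockdown, 750 per well, RPMI/5% FBS. Exposure: 48 h at 37 °C following 2 h pre-incubation. Read: CellTiter-Glo luminescence; fitted concentration-response, curve class assigned.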
TDP1 cell noCPT: qHTS for Inhibitors of human tyrosyl-DNA phosphodiesterase 1 (TDP1): qHTS in cells in absence of CPT; DT40 Tdp1-/- hTDP1 cells, no CPT, ATP luminescence, 48 h; Potency, µM (top dose mostly 46.2 µM), hits mostly inhibitors; hit rate 15% among 420,000; also: nearly all actives have a fitted effect of over 55% in size
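DT40 Tdp1-/-;hTDP1 cells, no CPT (DMSO vehicle only), 400 cells/well; compounds pin-transferred; ≥48 hr, 37 °C; CellTiter-Glo 30 min RT dark, luminescence read.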
A number is an active result. This is a sample that favours compounds with a hit; in the whole collection about 19% have one here. Unless noted, calls follow the shape of the dose curve; as a rule, active = well fitted curve in the direction sought with a large enough effect; inconclusive = small, poorly fitted or top-dose-only effect, or another doubt; inactive = no such curve, though single readings can be large; an effect the other way counts as inactive or inconclusive.

For CC[C@H](C)/C=C/C1=CC2=C(Cl)C(=O)[C@@]3(C)OC(=O)C(C(=O)[C@H](C)[C@@H](C)O)=C3C2=CO1 the results were HT1080NT lethal inactive, IL1B secr inh inactive, TDP1 cell CPT inconclusive, HT1080 IDH1KD tx inactive and TDP1 cell noCPT 18.4µM.
CSCC[C@H](NC(=O)N1C[C@H]2C[C@@H](C1)c1cccc(=O)n1C2)C(=O)Nc1ccc(NC(C)=O)cc1 was read as HT1080NT lethal inactive, IL1B secr inh inactive, TDP1 cell CPT inactive, HT1080 IDH1KD tx inactive and TDP1 cell noCPT inactive.
For COc1ccc(C2=NS(=O)(=O)N(C)C(C(=O)N3CCc4ccccc4C3)=C2)cc1OC the results were HT1080NT lethal inactive, IL1B secr inh inactive, TDP1 cell CPT 18µM, HT1080 IDH1KD tx inactive and TDP1 cell noCPT 9.2µM.
CN(Cc1ccccc1)C(=O)COC(=O)C12CC3CC(CC(Br)(C3)C1)C2 was read as HT1080NT lethal inactive, IL1B secr inh inactive, TDP1 cell CPT 25.9µM, HT1080 IDH1KD tx inactive and TDP1 cell noCPT inconclusive.
CCN(CC)c1ccc(/C=C(\C#N)C(=O)NCc2ccccc2)cc1 was read as HT1080NT lethal inactive, IL1B secr inh inconclusive, TDP1 cell CPT inactive, HT1080 IDH1KD tx inactive and TDP1 cell noCPT inconclusive.
`COc1ccccc1N1CCN(C(=O)c2ccc3c(c2)N(Cc2cc(C)ccc2C)C(=O)c2ccccc2S3(=O)=O)CC1` gave TDP1 cell CPT inactive and TDP1 cell noCPT inconclusive.
CSCCC(NC(=O)c1ccco1)C(=O)N1CCN(C(c2ccccc2)c2ccccc2)CC1 (stereo unspecified) was read as HT1080NT lethal inactive, IL1B secr inh inconclusive, TDP1 cell CPT 23.1µM, HT1080 IDH1KD tx inactive and TDP1 cell noCPT 16.4µM.
O=C(/C=C/c1ccccc1)CC(=O)c1ccccc1O was read as HT1080NT lethal inactive, IL1B secr inh inactive, TDP1 cell CPT inconclusive, HT1080 IDH1KD tx inactive and TDP1 cell noCPT 18µM.
`O=S(=O)(c1ccccc1F)N1CCN(c2nc(-c3cccs3)nc3ccccc23)CC1` gave HT1080NT lethal inactive, TDP1 cell CPT inconclusive, HT1080 IDH1KD tx inactive and TDP1 cell noCPT 11µM.
`O=C(/C=C/c1ccc(Br)cc1)c1ccc(NC2=NCCCS2)cc1` gave HT1080NT lethal inconclusive, IL1B secr inh -65, TDP1 cell CPT 9.2µM, HT1080 IDH1KD tx inconclusive and TDP1 cell noCPT inconclusive.
COc1ccc(C2CC(c3ccccc3)=NN2c2ccc(S(N)(=O)=O)cc2)cc1 (stereo unspecified) was read as HT1080NT lethal inconclusive, IL1B secr inh inconclusive, TDP1 cell CPT inactive, HT1080 IDH1KD tx inconclusive and TDP1 cell noCPT inconclusive.
CSCC[C@H](NC(=O)c1ccc(Cl)c([N+](=O)[O-])c1)c1nc2ccccc2[nH]1 was read as HT1080NT lethal inconclusive, IL1B secr inh -102, TDP1 cell CPT inconclusive, HT1080 IDH1KD tx inconclusive and TDP1 cell noCPT inconclusive.
Screening CCn1nc(C)c(CNC(=O)C2CCC(=O)N(CCc3ccc(OC)cc3)C2)c1C (stereo unspecified) returned HT1080NT lethal inactive, IL1B secr inh inactive, TDP1 cell CPT inactive, HT1080 IDH1KD tx inactive and TDP1 cell noCPT inactive.
COCc1ccc(CN2CCC(n3nccc3NC(=O)c3ccc4c(c3)OCO4)CC2)o1 was read as HT1080NT lethal inactive, IL1B secr inh inactive, TDP1 cell CPT inconclusive, HT1080 IDH1KD tx inactive and TDP1 cell noCPT inactive.
`COc1cc([N+](=O)[O-])ccc1NC(=O)CCCOc1cccc(C)c1` gave HT1080NT lethal inactive, IL1B secr inh inactive, TDP1 cell CPT inactive, HT1080 IDH1KD tx inactive and TDP1 cell noCPT inactive.
For CCCCNC(=O)C[C@@H]1C[C@@]2(C(=O)OCC)CCC=C2N(Cc2ccccc2)C1=O the results were HT1080NT lethal inactive, IL1B secr inh inactive, TDP1 cell CPT inactive, HT1080 IDH1KD tx inactive and TDP1 cell noCPT inactive.
For C=CCn1c(SCC#N)nc2ccc(Cl)cc2c1=O the results were TDP1 cell CPT inactive and TDP1 cell noCPT inactive.
Screening O=c1n(Cc2ccccc2Cl)c2sc3c(c2c2ncnn12)CCCC3 returned HT1080NT lethal inactive, IL1B secr inh inactive, TDP1 cell CPT inconclusive, HT1080 IDH1KD tx inactive and TDP1 cell noCPT inconclusive.
Screening CCOC(=O)CCc1c(C)c2cc3c(c(C)c2oc1=O)OCN(CCc1ccccc1OC)C3 returned TDP1 cell CPT 29.1µM and TDP1 cell noCPT inconclusive.
Screening CC1=NOC(=O)/C1=C\c1ccc(-c2ccc(Br)cc2)o1 returned HT1080NT lethal inconclusive, IL1B secr inh -98.8, TDP1 cell CPT 13µM, HT1080 IDH1KD tx inconclusive and TDP1 cell noCPT 11.6µM.
CCOc1ccc2[nH]c(=O)c(CN(Cc3nnnn3Cc3ccco3)C3CCCCC3)cc2c1 was read as HT1080NT lethal inactive, IL1B secr inh inactive, TDP1 cell CPT inconclusive, HT1080 IDH1KD tx inactive and TDP1 cell noCPT 11.6µM.
For CC(=O)c1ccc(N2CCN(S(=O)(=O)c3cccc(S(=O)(=O)N4CCOCC4)c3)CC2)cc1 the results were HT1080NT lethal inactive, IL1B secr inh inactive, TDP1 cell CPT inconclusive, HT1080 IDH1KD tx inactive and TDP1 cell noCPT inconclusive.
`Cc1ccccc1Cn1nnc(C(=O)Nc2ccc3c(c2)OCCO3)c1N` gave HT1080NT lethal inactive, IL1B secr inh inconclusive, TDP1 cell CPT inconclusive, HT1080 IDH1KD tx inconclusive and TDP1 cell noCPT inconclusive.
`CCOc1ccc(S(=O)(=O)NCc2ccc3c(c2)OCO3)cc1` gave HT1080NT lethal inactive, IL1B secr inh inactive, TDP1 cell CPT inactive, HT1080 IDH1KD tx inactive and TDP1 cell noCPT inactive.
`Cc1cc(C)c2c(CC(=O)N(CCC#N)Cc3cccnc3)coc2c1` gave HT1080NT lethal inactive, IL1B secr inh inactive, TDP1 cell CPT inactive, HT1080 IDH1KD tx inactive and TDP1 cell noCPT inactive.
COc1cccc(Nc2ncc3nc(C)c(=O)n(CCC#N)c3n2)c1 was read as TDP1 cell CPT 0.23µM and TDP1 cell noCPT 0.92µM.
`COC(=O)c1sccc1S(=O)(=O)N(CC(=O)Nc1cc(F)ccc1F)c1ccc(C)c(C)c1` gave TDP1 cell CPT inconclusive and TDP1 cell noCPT 13µM.
`C(#Cc1ccc(C#CCN2CCCC2)cc1)CN1CCCC1` gave HT1080NT lethal inactive, IL1B secr inh inactive, TDP1 cell CPT inconclusive, HT1080 IDH1KD tx inactive and TDP1 cell noCPT 21µM.
`CCCCN(CC)CCCNC(=O)CS(=O)(=O)Cc1nc(-c2ccc(C)cc2)oc1C` gave TDP1 cell CPT inconclusive and TDP1 cell noCPT 20.6µM.
`O=C(NCC1CCN(Cc2ccc(F)cc2)CC1)C1CCCN(c2ncnc3c2nc2n3CCCCC2)C1` (stereo unspecified) gave HT1080NT lethal inactive, IL1B secr inh inconclusive, TDP1 cell CPT inconclusive, HT1080 IDH1KD tx inactive and TDP1 cell noCPT inconclusive.
`Cc1ccc(S(=O)(=O)N2CCN(S(=O)(=O)c3ccc(C)cc3)C2c2ccccc2)cc1` gave HT1080NT lethal inactive, IL1B secr inh inactive, TDP1 cell CPT 17.8µM, HT1080 IDH1KD tx inactive and TDP1 cell noCPT inconclusive.
Screening COc1cccc(OCc2cc(C(=O)N3CCC(c4ccncc4)CC3)no2)c1 returned HT1080NT lethal inconclusive, IL1B secr inh inactive, TDP1 cell CPT 15µM, HT1080 IDH1KD tx inconclusive and TDP1 cell noCPT 8.2µM.

Screens: PubChem BioAssay, National Center for Advancing Translational Sciences (NCATS)
